Rows were chosen to be rich in hits. Some 2.4% of all compounds tested hit in one or more screens of this group.
Pol eta inh-1 = DNA polymerase eta (human) inhibition; Q9Y253; recombinant Pol eta, fluorescent DNA replication assay; 1.2% of 390,000 active; Potency, µM (top dose mostly 114 µM), without a hit: at the top dose activity change, negative = inhibition, actives largely listed as inhibitors; further: on the % scale 0 is the no-effect control and ±100 the full control effect
Target sequence (Q9Y253 whole entry, looked up): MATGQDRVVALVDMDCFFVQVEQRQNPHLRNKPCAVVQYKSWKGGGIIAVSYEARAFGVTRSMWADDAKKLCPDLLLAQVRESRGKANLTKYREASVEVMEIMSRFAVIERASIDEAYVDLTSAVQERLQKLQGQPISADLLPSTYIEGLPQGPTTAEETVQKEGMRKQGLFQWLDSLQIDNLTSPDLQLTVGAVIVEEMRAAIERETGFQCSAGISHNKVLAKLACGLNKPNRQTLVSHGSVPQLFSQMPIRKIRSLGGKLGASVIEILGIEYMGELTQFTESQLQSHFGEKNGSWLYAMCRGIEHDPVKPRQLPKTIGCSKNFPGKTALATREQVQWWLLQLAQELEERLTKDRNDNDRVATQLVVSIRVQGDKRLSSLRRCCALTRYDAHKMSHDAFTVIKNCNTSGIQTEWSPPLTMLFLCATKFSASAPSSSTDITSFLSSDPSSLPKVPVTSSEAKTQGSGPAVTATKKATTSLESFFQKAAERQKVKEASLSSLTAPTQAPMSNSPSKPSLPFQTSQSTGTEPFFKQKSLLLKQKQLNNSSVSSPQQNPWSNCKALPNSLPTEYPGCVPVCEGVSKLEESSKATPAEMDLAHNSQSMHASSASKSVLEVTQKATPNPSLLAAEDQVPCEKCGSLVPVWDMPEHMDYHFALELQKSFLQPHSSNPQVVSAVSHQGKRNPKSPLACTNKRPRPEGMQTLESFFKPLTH
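Fluorescent replication assay: 50 nM final substrate added after a 15 min room-temperature compound preincubation with 10 nM enzyme. Signal taken at 0 min and again at 10 min.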
FEN1 inh-1 = inhibitors of human flap endonuclease 1. Recombinant FEN1 flap cleavage, fluorescence, 15 min. Potency, µM (top dose mostly 114 µM), for inactives: at the top dose activity change, negative = inhibition, most hits filed as inhibitors. 0.35% of 390,000 active; further: on the % scale 0 is the no-effect control and ±100 the full control effect; nearly all actives have a fitted effect of over 65% in size
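Compounds are tested as a concentration series against 10 nM FEN1; after a 15 min room-temperature preincubation, 50 nM substrate starts cleavage, with plate reads at 0 and 15 min. Normalized responses are fitted by a Hill equation.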
Pol iota inh = DNA polymerase iota (human) inhibition; Q9UNA4; Pol iota fluorescent replication assay, 10 min; Potency, µM (titrated, usually from 115 µM), without a hit: top-dose activity, negative = inhibition, hits mostly inhibitors; 1% of 390,000 active; AID 588590
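Fluorescent replication assay read twice, at 0 min and 10 min after adding 50 nM (final) substrate. Enzyme (10 nM) and compounds were first incubated 15 min at room temperature; enzyme-free buffer wells were negative controls.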
WRN inhibitor = WRN helicase (human) inhibition; Q14191; WRN helicase unwinding, fluorescent forked duplex, kinetic; 0.46% of 360,000 active; Potency, µM (doses to about 114 µM), without a hit: top-dose activity change, negative = inhibition, usual class: inhibitors; further: on the % scale 0 is the no-effect control and ±100 the full control effect; nearly all actives have a fitted effect of over 55% in size
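Kinetic red-fluorescence monitoring (525/598 nm) tracks WRN helicase activity after 100 nM fluorophore-quencher forked duplex and 2 mM ATP are added to 20 nM enzyme pretreated 15 min at room temperature with compound.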
Pol kappa inh-1 = DNA polymerase kappa (human) inhibition | purified Pol kappa, fluorescent DNA synthesis assay, 10 min | Potency, µM (top dose mostly 107 µM), for the others: at the highest dose activity, negative = inhibition, most hits filed as inhibitors | 0.53% of 400,000 active; further: on the % scale 0 is the no-effect control and ±100 the full control effect
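First, compounds were pin-transferred onto 10 nM Pol kappa. After 15 min at room temperature, substrate was added to 50 nM final. Fluorescence was then measured kinetically at 0 and 10 min.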
POLB inh = blocks human DNA polymerase beta activity; Pol beta primer extension/strand displacement, fluorescence kinetic; Potency, µM (titrated, usually from 114 µM), for the others: top-dose activity change, negative = inhibition, most hits filed as inhibitors; 1.3% of 340,000 active; further: on the % scale 0 is the no-effect control and ±100 the full control effect
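Preincubation: enzyme (10 nM) with compound, 15 min, RT. Reaction: substrate added to 50 nM final. Reads: 0 and 10 min. Analysis: normalized, Hill fit.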
TbPGK inh = validation of Trypanosoma brucei phosphoglycerate kinase inhibitors; shares compounds with Pol kappa inh-1; TbPGK coupled GAPDH assay, Kinase-Glo luminescence; Potency, µM (titrated, usually from 57.5 µM), for the others: top-dose activity change, negative = inhibition, usual class: inhibitors; AID 686980; 79% of 500 active; further: on the % scale 0 is the no-effect control and ±100 the full control effect; nearly all actives have a fitted effect of over 65% in size
Pol iota confirm = Confirm cherry-picked inhibitors of human polymerase iota; shares compounds with Pol kappa inh-1; Pol iota primer extension, TAMRA/BHQ fluorescence; Potency, µM, usual class: inhibitors; 77% of 1,500 active
Pol kappa inh-2 = confirmation of human DNA polymerase kappa inhibitors; shares compounds with Pol eta inh-1; purified Pol-kappa, fluorescent strand-displacement substrate; Potency, µM, actives largely listed as inhibitors; 76% of 920 active; AID 720501
Pol eta inh-2 = confirmation of human DNA polymerase eta inhibitors. 64% of 2,600 active. Potency, µM, usual class: inhibitors. shares compounds with Pol eta inh-1. Pol eta primer extension, TAMRA/BHQ fluorescence, 10 min
FEN1 inh-2 = FEN1 inhibition, cherry-pick retest. shares compounds with FEN1 inh-1. FEN1 flap cleavage, TAMRA/BHQ2 fluorogenic DNA substrate. Potency, µM, most hits filed as inhibitors. 79% of 880 active; further: nearly all actives have a fitted effect of over 60% in size
* marks the source's active call; other numbers are inactive results; i = inactive; ? = inconclusive; . = no result shown; ! = not active in a repeat; [ ] = remark or other dose. The call rests on the fitted dose curve; in most records, active means well fitted curve in the direction sought with a large enough effect; inconclusive means small, poorly fitted or top-dose-only effect, or another doubt; inactive means no such curve, though single readings can be large; an effect the other way counts as inactive or inconclusive. Potency means the concentration at half of the fitted maximal effect.

SMILES	Pol eta inh-1	FEN1 inh-1	Pol iota inh	WRN inhibitor	Pol kappa inh-1	POLB inh	Pol iota confirm	Pol eta inh-2	FEN1 inh-2	others
Cn1cnnc1SCC(=O)Nc1ncc([N+](=O)[O-])s1	2.8µM*	?	7.9µM*	40µM*	71µM*	.	19*	15*	.	Pol kappa inh-2=3.4*
CC(C)(C)c1nnc2sc(SCC(=O)c3ccccc3)nn2c1=O	-10%	0%	5%	11%	2%	-1%	.	.	.
O=C(O)COc1ccc(C=C2SC(=S)N(c3ccccc3)C2=O)cc1	?	4%	?	-6%	-4%	.	.	.	.
O=C(N/N=C/c1ccc(OC(=O)c2ccc([N+](=O)[O-])cc2)cc1)c1cccnc1	-6%	-4%	-4%	0%	1%	-2%	.	.	.
COC(=O)/C=C1\SC(=NC(=O)c2cccc([N+](=O)[O-])c2)NC1=O	?	6%	?	-16%	-11%	21%	.	.	.
O=C1[C@H](Cc2ccccc2)NC/C=C\C[C@H](c2ccco2)N1Cc1ccccc1	.	-21%	0%	.	-8%	.	.	.	.
O=C1NC(=S)S/C1=C/c1ccc(N2CCOCC2)o1	?	45µM*	79µM*	25µM*	?	14µM*	38*	76*	38*	Pol kappa inh-2=84*
O=C(CSc1nnc(-c2cccc(S(=O)(=O)N3CCCC3)c2)n1-c1ccccc1)Nc1ccc(C(=O)O)cc1	35µM*	?	?	50µM*	?	32µM*	42*	43*	76*
COc1cc([C@@H]2CC(=O)c3c(O)cc(O)cc3O2)ccc1O	.	.	.	.	-4%[60.1 µM]	.	.	.	.
CCn1nc(C(=O)Nc2ccc(S(=O)(=O)Nc3nccs3)cc2)c2ccccc2c1=O	?	-2%	-1%	-18%	-33%	-18%	.	.	.
Cc1ccc(NC(=S)N/N=C/c2ccc([N+](=O)[O-])s2)cc1	-19%	-17%	9%	-12%	-6%	-9%	.	.	.
O=C1CS/C(=N/N=C/c2ccccc2)N1c1ccc(O)cc1	-11%	-4%	110%	-18%	-4%	-4%	.	.	.
O=S(=O)(O)c1cc(Cl)cc(N=Nc2ccc(O)cc2O)c1O	13µM*	56µM*	i	50µM*	-170%	.	12*	43*	85*	Pol kappa inh-2=6.7*
CCN(CC)c1ccc2nc3ccc(N)cc3[n+](-c3ccccc3)c2c1	?	45µM*	79µM*	4.7µM*	22µM*	.	19*	76*	48*	TbPGK inh=13µM*;Pol kappa inh-2=47*
N#Cc1ccccc1N1CCN(C(=O)c2ccc(NC(=O)c3ccc(Br)o3)cc2)CC1	22µM*	-7%	22µM*	-26%	71µM*	.	?	76*	.	Pol kappa inh-2=?
Cc1cccc2c(N=NC(=O)c3ccc(NS(=O)(=O)c4cccs4)cc3)c(O)[nH]c12	11µM*	?	?	20µM*	?	.	17*	19*	34*
O=C(N/N=C/c1c(-c2ccccc2)[nH]c2ccccc12)c1cccnc1	-13%	?	-26%	-23%	-23%	?	.	.	.
CCN(C(=O)C(C)N1C(=O)/C(=C/c2ccco2)SC1=S)C1CCS(=O)(=O)C1 (stereo unspecified)	16µM*	?	22µM*	50µM*	28µM*	11µM*	42*	27*	.
CC1C(=O)Nc2ccc(S(=O)(=O)N3CCN(c4cccc(Cl)c4)CC3)cc2NC1=O (stereo unspecified)	-12%	-3%	-15%	-2%	-2%	-2%	.	.	.
CC(C)C[C@H](NC(=O)[C@H](CC(C)C)NC(=O)[C@@H](Cc1c[nH]c2ccccc12)NC(=O)[C@H](Cc1ccccc1)NC(=O)[C@@H](Cc1c[nH]c2ccccc12)NC(=O)[C@H](CCC(N)=O)NC(=O)[C@H](CCC(N)=O)NC(=O)[C@@H]1CCCN1C(=O)[C@H](CCCCN)NC(=O)[C@@H]1CCCN1C(=O)[C@@H](CCCNC(=N)N)NC(=O)[C@@H]1CCCN1C(=O)CNC(=O)[C@H](CC(C)C)NC(=O)[C@H](CC(C)C)NC(=O)[C@H](Cc1ccc(O)cc1)NC(=O)CNC(=O)[C@H](C)NC(=O)[C@H](CO)NC(=O)[C@H](CC(N)=O)NC(=O)[C@H](CC(C)C)NC(=O)[C@@H](NC(=O)[C@H](Cc1c[nH]c2ccccc12)NC(=O)CN)[C@@H](C)O)C(N)=O	.	.	.	.	12%[60.1 µM]	.	.	.	.
O=C1NC(=O)/C(=C\c2ccc(O)cc2O)S1	2.8µM*	16µM*	?	35µM*	11µM*	1.6µM*	30*	27*	67*
Cc1c(CCC(=O)O)c(=O)oc2c(C)c3occ(-c4ccc(Br)cc4)c3cc12	18µM*	-19%	143%	63µM*	-5%	43%	34*	?	?
CCN1C(=O)[C@H]2[C@H]3[C@H](O)[C@H](O)CC(=O)[C@@H]3CC[C@H]2C1=O	.	1%	1%	.	-5%	.	.	.	.
N#C/C(=C\c1ccccc1OCc1ccc(C(=O)O)cc1)c1ccccc1	-8%	-17%	5%	-11%	0%	-1%	.	.	.
NS(=O)(=O)c1ccc(N=Nc2c[nH]c(=O)c(O)c2)cc1	22µM*	?	14µM*	?	?	?	.	54*	?	TbPGK inh=18µM*
SMILES	Pol eta inh-1	FEN1 inh-1	Pol iota inh	WRN inhibitor	Pol kappa inh-1	POLB inh	Pol iota confirm	Pol eta inh-2	FEN1 inh-2	others
O=C(O)c1cc(NC(=O)c2ccc([N+](=O)[O-])cc2)cc(NC(=O)c2ccc([N+](=O)[O-])cc2)c1	?	?	-12%	-2%[11.6 µM]	-9%	9%	.	.	?
N#Cc1ccc(C(=O)Nc2ccccc2-c2nc3ccccc3s2)c(F)c1	-10%	15%	-10%	.	-19%	1%	.	.	.
COc1ccc2cc3[n+](cc2c1OC)CCc1cc2c(cc1-3)OCO2	-9%	?	?	6%[11.6 µM]	0%	-16%	.	.	?
COc1cc(-c2cnc3c(NC(C)=O)cc(-c4cccc(C(=O)NCCO)c4)cn23)cc(OC)c1OC	.	.	.	-3%	.	.	.	.	.
O=C1Oc2ccccc2C(=O)C1C(CC(O)c1ccc(-c2ccc(Br)cc2)cc1)c1ccccc1 (stereo unspecified)	.	.	.	.	-2%[19.4 µM]	.	.	.	.
CN(C)c1ccc(/C=C/c2ccnc3ccccc23)c(F)c1	.	?	17%	.	3%	.	.	.	.
CC(=O)Nc1ccc2nc(NC(=O)COc3ccccc3C)sc2c1	-17%	-10%	73%	-6%	-1%	-27%	.	.	.
CC(=O)c1sc2nc(C)cc(C)c2c1N	-13%	-3%	0%	-19%	-9%	0%	.	.	.
Cc1ccc(-n2cccc2/C=C2/C(=N)N3C(=NC2=O)SN=C3S(C)(=O)=O)cc1Cl	14µM*	?	22µM*	?	?	28µM*	84*	?	85*
